TLR9-MyD88 block – inhibitors of human TLR9-MyD88 binding; hit rate 0.21% among 340,000; inhibition, % at 4.98 µM; AID 504734; CHO BLA complementation TLR9-MyD88, CCF4 FRET ratio;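 active = inhibition above the mean over all tested compounds plus 3 SD, cut at about 21% in these data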;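 note: 0% = DMSO only wells and 100% = clavulanate BLA inhibitor control wells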
Target sequence (Q99836 whole entry, looked up): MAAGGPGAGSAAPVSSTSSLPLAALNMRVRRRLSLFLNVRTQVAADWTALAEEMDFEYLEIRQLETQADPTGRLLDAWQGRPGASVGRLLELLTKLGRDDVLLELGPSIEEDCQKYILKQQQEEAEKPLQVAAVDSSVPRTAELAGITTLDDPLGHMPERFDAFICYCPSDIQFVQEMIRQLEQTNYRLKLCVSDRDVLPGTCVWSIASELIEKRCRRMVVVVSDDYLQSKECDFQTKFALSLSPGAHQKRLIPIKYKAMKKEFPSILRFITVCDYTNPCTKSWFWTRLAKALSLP
Target sequence (Q9NR96 whole entry, looked up): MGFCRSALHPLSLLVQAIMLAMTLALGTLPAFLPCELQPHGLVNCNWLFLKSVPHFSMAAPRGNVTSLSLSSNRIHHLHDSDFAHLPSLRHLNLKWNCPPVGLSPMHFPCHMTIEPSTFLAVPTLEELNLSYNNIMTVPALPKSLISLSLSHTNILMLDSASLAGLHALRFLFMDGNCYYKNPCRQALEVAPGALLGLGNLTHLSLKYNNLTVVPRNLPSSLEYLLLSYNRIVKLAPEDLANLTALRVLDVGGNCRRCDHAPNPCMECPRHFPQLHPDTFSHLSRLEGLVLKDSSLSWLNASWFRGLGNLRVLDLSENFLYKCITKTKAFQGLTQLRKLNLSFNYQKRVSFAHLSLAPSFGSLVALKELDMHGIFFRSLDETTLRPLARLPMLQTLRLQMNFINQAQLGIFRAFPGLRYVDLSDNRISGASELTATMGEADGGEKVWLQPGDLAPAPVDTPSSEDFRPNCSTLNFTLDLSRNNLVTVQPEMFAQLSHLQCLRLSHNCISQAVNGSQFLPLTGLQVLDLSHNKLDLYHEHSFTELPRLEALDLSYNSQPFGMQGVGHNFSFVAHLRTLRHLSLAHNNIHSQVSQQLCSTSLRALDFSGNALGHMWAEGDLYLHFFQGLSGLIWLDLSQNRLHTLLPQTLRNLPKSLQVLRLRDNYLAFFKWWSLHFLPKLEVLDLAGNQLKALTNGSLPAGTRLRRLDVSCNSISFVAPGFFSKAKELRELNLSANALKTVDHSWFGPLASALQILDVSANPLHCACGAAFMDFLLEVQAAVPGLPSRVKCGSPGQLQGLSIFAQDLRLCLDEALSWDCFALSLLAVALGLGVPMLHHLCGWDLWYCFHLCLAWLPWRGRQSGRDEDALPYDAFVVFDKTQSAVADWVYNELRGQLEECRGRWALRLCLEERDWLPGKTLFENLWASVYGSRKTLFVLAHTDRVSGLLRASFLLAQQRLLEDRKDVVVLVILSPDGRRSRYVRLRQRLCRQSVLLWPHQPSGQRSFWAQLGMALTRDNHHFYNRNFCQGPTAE
TLR4-MyD88 BLA – TLR4-MyD88 interaction inhibition in cells | O00206+Q99836 | HeLa CL3-4 TLR4/MyD88 BLA complementation, FRET ratio | inhibition, % at 8.4 µM | hit rate 0.18% among 200,000; in the data active = inhibition above about 25%;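 note: 0% = vehicle and 100% = reference inhibitor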
ABHD5 PLIN5 PPI – inhibitors of human ABHD5-perilipin-5 interaction | hit rate 0.78% among 360,000 | Split G. princeps luciferase complementation, luminescence, 4 h | inhibition, % at 4 µM;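 active = inhibition above the mean inhibition across every tested compound plus 3 SD, cut at about 22% in these data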;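 note: 0% = DMSO only wells and the 100% control is not disclosed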
NOD2-RIPK2 inh – blocks binding of human NOD2 to RIPK2 | hit rate 0.38% among 360,000 | CHO BLA complementation NOD2-RIPK2, CCF4 ratio | inhibition, % at 4.98 µM | AID 624267 | O43353; in the data active = inhibition above about 21%;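 note: 0% = vehicle only and 100% = reference blocker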
ABHD5-PLIN5 conf – ABHD5-PLIN5 interaction inhibition, confirmed; shares compounds with ABHD5 PLIN5 PPI; biochemical ABHD5-PLIN5 interaction, luminescence; inhibition, % at 4 µM; hit rate 67% among 2,200; AID 651612; in the data active = inhibition above about 23%;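 note: 0% = DMSO vehicle wells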
HNF4 counter – HNF4 split-luciferase signal hit, counter-screen. shares compounds with ABHD5 PLIN5 PPI. HNF4 dimerization, luminescence, biochemical. inhibition, % at 4 µM. hit rate 77% among 2,200. AID 651674;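 active = mean inhibition across replicate wells exceeding the computed hit threshold, cut at about 13% in these data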;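 note: light from luciferase halves that rejoin when HNF4 fusion proteins dimerize; 0% = DMSO only wells and the 100% control is not given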
* hit, by the source's call; . = not tested or not shown. This is a sample that favours compounds with a hit; in the whole collection about 1.2% have one here.

SMILES	TLR9-MyD88 block	TLR4-MyD88 BLA	ABHD5 PLIN5 PPI	NOD2-RIPK2 inh	ABHD5-PLIN5 conf	HNF4 counter
O=C1S/C(=C\C=C\c2ccco2)C(=O)N1c1ccc(O)cc1	1.4	-3.7	49.2*	-4.9	33.1*	49.2*
Cc1ccc(C(=O)/C=C/c2ccccc2)o1	-15.4	10.6	15.4	3.6	.	.
C=C1C(=O)[C@]23C[C@H]1CC[C@H]2[C@]1(C)[C@@H](OC(C)=O)CC[C@@](C)(C(=O)O)[C@H]1C[C@@H]3O	.	.	52.2*	14.4	52.8*	105.1*
Cc1cn([C@H]2C[C@H](O)[C@@H](/C=C/C(=O)NCc3ccccc3)O2)c(=O)[nH]c1=O	.	.	1.0	-3.5	.	.
CCOC(=O)C1CCN(C(=O)c2cc3c(-c4ccc(OC)c(OC)c4)nn(C)c3s2)CC1	12.6	8.7	3.5	-10.9	.	.
Cc1ccccc1/C=C/C12NC(=O)CN1c1ccccc1C2(C)C (stereo not drawn)	-4.9	.	0.0	5.7	.	.
CCOC(CNC(=O)C1CCN(S(=O)(=O)c2ccc3nc4c(c(C(=O)O)c3c2)CCCCC4)CC1)OCC	6.6	.	7.4	6.8	.	.
COc1ccc(S(=O)(=O)N2CCCCCC2)cc1NC(C)C(=O)Nc1ccc(NC(C)=O)cc1 (stereo not drawn)	-2.5	.	47.4*	-7.4	1.7	10.0
N#C/C(=C\c1cccc(NC(=O)c2ccccc2Cl)c1)C(=O)NCCc1ccccc1	6.5	9.2	47.2*	-0.3	83.0*	77.5*
Cc1ccc(/C=C/C(=O)c2cc(Br)ccc2OC(=O)c2ccco2)cc1	12.7	-1.7	73.5*	4.3	95.0*	73.6*
Cc1c(C(=O)OCC(C)C)[nH]c2c1C(=O)CC(c1ccco1)C2 (stereo not drawn)	5.2	-5.2	28.0*	6.8	6.1	7.7
Cc1ccc(-c2csc3ncn(-n4c(C)ccc4C)c(=O)c23)o1	-4.6	2.9	27.0*	-13.0	6.3	32.8*
Cc1ccc(-c2cc(-c3ccccc3)nc(Cl)n2)cc1	3.9	12.4	-2.9	-1.4	.	.
O=C1C(Cl)=C(N2CCN(c3ccccc3[N+](=O)[O-])CC2)C(=O)c2ccccc21	-4.2	16.7	-6.7	-2.8	.	.
CC(O)/C=C/c1ccc2ccccc2n1 (stereo not drawn)	-4.5	4.7	23.5*	6.1	23.4*	26.1*
Cc1ccc(S(=O)(=O)N2CCOCC2)cc1C(=O)N1C(=O)c2cccc(N)c2C1=O	-0.7	-7.7	-1.8	10.5	.	.
O=C(C[n+]1cccc(CNC(=O)c2ccc(OC(F)F)cc2)c1)Nc1cccc(C(F)(F)F)c1	4.3	-1.8	31.8*	-3.5	23.8*	3.4
Cc1cccc(NC(=O)Cn2cnc(S(=O)(=O)N3CCCC3)c2)c1C	-0.2	.	1.7	13.9	.	.
Cc1cccc(C(=O)N2CCCCCC2)c1[N+](=O)[O-]	-23.2	-2.6	73.9*	-17.4	2.5	2.9
CCOC(=O)C1=C(C)N=c2s/c(=C3\C(=O)Nc4ccccc43)c(=O)n2C1c1ccc2c(c1)OCO2 (stereo not drawn)	5.2	1.2	26.7*	2.2	5.1	-14.4
O=C(c1ccccc1)N1CCN(C(=O)N2CCOCC2)CC1	-12.2	4.8	-0.9	-2.7	.	.
Cc1ccc(-n2nc(-c3ccco3)cc2C(=O)O)c(C)c1	2.3	-6.1	31.2*	-8.8	23.0*	27.2*
O=C(NCC[C@@H]1CC[C@@H](NS(=O)(=O)Cc2ccccc2)[C@@H](CO)O1)C1CC1	.	.	-1.2	4.7	.	.
O=C1Nc2ccccc2S/C1=C/Nc1cccc(Cl)c1	9.3	4.5	-0.3	0.8	.	.
Cn1nc2c3cc(F)ccc3n(Cc3ccc(F)cc3)cc-2c1=O	9.0	.	0.5	-5.7	.	.
SMILES	TLR9-MyD88 block	TLR4-MyD88 BLA	ABHD5 PLIN5 PPI	NOD2-RIPK2 inh	ABHD5-PLIN5 conf	HNF4 counter
O=C(N/N=C/c1c(O)n(Cc2ccccc2)c(=O)c2ccccc12)c1cccnc1	20.5	5.0	-1.9	19.0	.	.
COc1c(F)c(F)c(C(=O)Nc2ccc3oc(-c4ccncc4)nc3c2)c(F)c1F	4.5	1.3	3.5	5.4	.	.
N#C/C(=C/c1ccc(N2CCOCC2)o1)c1ccc(Cl)cc1	14.2	9.4	60.5*	16.6	51.7*	106.4*
CCC(C)Oc1ccc(/C=C/c2[nH]c(=O)[nH]c(=O)c2[N+](=O)[O-])cc1OC (stereo not drawn)	2.4	-4.1	34.7*	-2.4	76.6*	71.8*
O=C1N2CCCc3cccc(c32)C12Nc1ccccc1S2 (stereo not drawn)	2.8	0.8	61.1*	15.3	-4.0	-4.3
O=C(NCCCN1CCCC1=O)C1CCC(CNS(=O)(=O)c2ccc(Cl)cc2)CC1 (stereo not drawn)	5.6	.	-2.6	10.9	.	.
CCc1ccc(/C=C/C(=O)c2cc(Br)ccc(=O)c2O)cc1	4.3	4.3	30.3*	-4.1	61.4*	46.3*
COc1ccc(NC(=O)C(c2cccc3ccccc23)n2c(=O)c(-c3ccco3)nc3ccccc32)cc1 (stereo not drawn)	.	.	25.9*	1.9	23.0*	2.9
COc1ccccc1/C=C/C=N/n1c(-c2ccc(F)cc2)n[nH]c1=S	.	.	52.3*	-5.3	-14.1	-8.3
COCCOC(=O)/C(=C\c1cc(C(C)(C)C)c(O)c(C(C)(C)C)c1)C(C)=O	3.0	.	44.2*	7.7	80.4*	72.1*
CCC(C(=O)NC1CCCC1)n1c(-c2cc3ccccc3[nH]2)nc2ccccc21 (stereo not drawn)	.	.	-0.3	-10.2	.	.
CN(C)/N=C/C=C1\CCC/C(=C/c2cccs2)C1=O	-10.4	.	29.9*	5.2	25.2*	28.8*
C#CC(=O)CC1(CN(Cc2ccccc2)C(=O)OC(C)(C)C)CCCCC1	-7.2	.	9.2	-2.8	.	.
O=C(C=Cc1ccco1)c1ccc([N+](=O)[O-])cc1	1.5	.	35.2*	-4.1	47.4*	41.9*
CC1(C)c2ccccc2N2CC(=O)N[C@@]21/C=C/C=C/c1ccccc1	3.8	.	34.3*	-0.6	5.1	8.6
CCn1c(=O)cc(C(=O)OC)sc1=Nc1ccc(F)c(F)c1	1.0	-6.3	27.4*	-6.0	59.3*	39.7*
O=C(CCN1CCN(Cc2ccccc2)CC1)NNC(=O)Nc1cccc(C(F)(F)F)c1	-2.4	.	1.5	-9.0	.	.

Assay outcomes: PubChem, The Scripps Research Institute Molecular Screening Center
